# Results: the supplement of paper PMC4022240
# ± gives the standard deviation.
# T1: HaloTag-ATRX ADD domain (163-292)
# T1 chain: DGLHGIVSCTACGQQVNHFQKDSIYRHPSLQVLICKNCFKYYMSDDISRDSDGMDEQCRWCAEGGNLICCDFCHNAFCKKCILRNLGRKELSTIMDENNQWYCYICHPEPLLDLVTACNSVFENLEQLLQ
# Columns and labels:
# Assay in all cases: peptide microarray binding signal (635 nm), min-max normalized on array (fraction of array maximum); higher = stronger binding
# Conditions in all cases: peptide region: H3 11-23
# [1] = target: T1, HaloTag-ATRX ADD domain (163-292)
# In short: (§1)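 For each library, binding signal was taken as the triplicate-spot mean intensity and then min-max scaled. Spots of histone 13-mer peptide–cellulose conjugates on nitrocellulose, printed in triplicate with a Cy3 tracer, were probed for 1 h at 4°C with either biotin-labelled HaloTag reader fusions (10 nM to 1 μM) and streptavidin-Alexa Fluor 647 or rabbit histone antibodies (1:10,000 to 1:2,000) and anti-rabbit Alexa 647. Readout at 635 nm came from an Axon GenePix 4000B.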
# [2] = target: HaloTag-ING2 PHD (mouse Ing2 200-280)
# In short: as §1
# [3] = target: anti-H3K4me3 antibody ab8580
# In short: as §1
# [4] = target: anti-H3K9me3 antibody ab8898
# In short: as §1
# [5] = peptide modifications: H3R17me2s H3K18me1, binder concentration: 1:2,000 dilution
# [6] = peptide modifications: H3R17me2s H3K18me1, binder concentration: 1:10,000 dilution
# [7] = peptide modifications: H3R17me1 H3K18me2, binder concentration: 1:2,000 dilution
# [8] = peptide modifications: H3R17me1 H3K18me2, binder concentration: 1:10,000 dilution
# [9] = peptide modifications: H3R17cit H3K18me3, binder concentration: 1:2,000 dilution
# [10] = peptide modifications: H3R17cit H3K18me3, binder concentration: 1:10,000 dilution
# [11] = peptide modifications: H3R17me2s H3K18ac, binder concentration: 1:2,000 dilution
# [12] = peptide modifications: H3R17me2s H3K18ac, binder concentration: 1:10,000 dilution
# [13] = peptide modifications: H3R17cit, binder concentration: 1:2,000 dilution
# [14] = peptide modifications: H3R17cit, binder concentration: 1:10,000 dilution
# [15] = peptide modifications: H3R17me2s H3K18me3, binder concentration: 1:2,000 dilution
# [16] = peptide modifications: H3R17me2s H3K18me3, binder concentration: 1:10,000 dilution
# [17] = peptide modifications: H3R17me2s H3K18me2, binder concentration: 1:2,000 dilution
# [18] = peptide modifications: H3R17me2s H3K18me2, binder concentration: 1:10,000 dilution
# [19] = peptide modifications: H3R17me1, binder concentration: 1:2,000 dilution
# [20] = peptide modifications: H3R17me1, binder concentration: 1:10,000 dilution
# [21] = peptide modifications: H3R17me1 H3K18me1, binder concentration: 1:2,000 dilution
# [22] = peptide modifications: H3R17me1 H3K18me1, binder concentration: 1:10,000 dilution
# [23] = peptide modifications: H3R17me1 H3K18ac, binder concentration: 1:2,000 dilution
# [24] = peptide modifications: H3R17me1 H3K18ac, binder concentration: 1:10,000 dilution
binder,measurement,setting,value
TGGKAPRKQLATK [H3 11-23 T G G K A P Rme2s Kme Q L A T K],peptide microarray binding signal,"[1]; peptide modifications: H3R17me2s H3K18me1, binder concentration: 50 nM",0.00755 ± 0.00027
same,peptide microarray binding signal,"[1]; peptide modifications: H3R17me2s H3K18me1, binder concentration: 500 nM",0.00986 ± 0.00028
same,peptide microarray binding signal,"[2]; peptide modifications: H3R17me2s H3K18me1, binder concentration: 10 nM",0.0187 ± 0.00059
same,peptide microarray binding signal,"[2]; peptide modifications: H3R17me2s H3K18me1, binder concentration: 100 nM",0.0288 ± 0.002
same,peptide microarray binding signal,[3]; [5],0.0153 ± 0.0029
same,peptide microarray binding signal,[3]; [6],0.0127 ± 0.0012
same,peptide microarray binding signal,[4]; [5],0.00368 ± 0.00012
same,peptide microarray binding signal,[4]; [6],0.00254 ± 3.9e-05
TGGKAPRKQLATK [H3 11-23 T G G K A P Rme Kme2 Q L A T K],peptide microarray binding signal,"[1]; peptide modifications: H3R17me1 H3K18me2, binder concentration: 50 nM",0.00837 ± 0.00068
same,peptide microarray binding signal,"[1]; peptide modifications: H3R17me1 H3K18me2, binder concentration: 500 nM",0.0122 ± 0.0013
same,peptide microarray binding signal,"[2]; peptide modifications: H3R17me1 H3K18me2, binder concentration: 10 nM",0.0167 ± 0.002
same,peptide microarray binding signal,"[2]; peptide modifications: H3R17me1 H3K18me2, binder concentration: 100 nM",0.0345 ± 0.0088
same,peptide microarray binding signal,[3]; [7],0.0126 ± 0.0083
same,peptide microarray binding signal,[3]; [8],0.0135 ± 0.01
same,peptide microarray binding signal,[4]; [7],0.00181 ± 0.00018
same,peptide microarray binding signal,[4]; [8],0.001557 ± 1.5e-05
TGGKAPRKQLATK [H3 11-23 T G G K A P Rcit Kme3 Q L A T K],peptide microarray binding signal,"[1]; peptide modifications: H3R17cit H3K18me3, binder concentration: 50 nM",0.00592 ± 0.00019
same,peptide microarray binding signal,"[1]; peptide modifications: H3R17cit H3K18me3, binder concentration: 500 nM",0.012 ± 0.00018
same,peptide microarray binding signal,"[2]; peptide modifications: H3R17cit H3K18me3, binder concentration: 10 nM",0.0112 ± 0.0014
same,peptide microarray binding signal,"[2]; peptide modifications: H3R17cit H3K18me3, binder concentration: 100 nM",0.0317 ± 0.0063
same,peptide microarray binding signal,[3]; [9],0.728 ± 0.052
same,peptide microarray binding signal,[3]; [10],0.45 ± 0.036
same,peptide microarray binding signal,[4]; [9],0.0249 ± 0.0032
same,peptide microarray binding signal,[4]; [10],0.0125 ± 0.0016
TGGKAPRKQLATK [H3 11-23 T G G K A P Rme2s Kac Q L A T K],peptide microarray binding signal,"[1]; peptide modifications: H3R17me2s H3K18ac, binder concentration: 50 nM",0.00658 ± 0.00084
same,peptide microarray binding signal,"[1]; peptide modifications: H3R17me2s H3K18ac, binder concentration: 500 nM",0.0081 ± 0.0003
same,peptide microarray binding signal,"[2]; peptide modifications: H3R17me2s H3K18ac, binder concentration: 10 nM",0.00776 ± 0.00012
same,peptide microarray binding signal,"[2]; peptide modifications: H3R17me2s H3K18ac, binder concentration: 100 nM",0.0133 ± 0.00095
same,peptide microarray binding signal,[3]; [11],0.00415 ± 0.00025
same,peptide microarray binding signal,[3]; [12],0.00468 ± 0.00016
same,peptide microarray binding signal,[4]; [11],0.00156 ± 4.6e-05
same,peptide microarray binding signal,[4]; [12],0.001441 ± 1.4e-05
TGGKAPRKQLATK [H3 11-23 T G G K A P Rcit K Q L A T K],peptide microarray binding signal,"[1]; peptide modifications: H3R17cit, binder concentration: 50 nM",0.00364 ± 6.7e-05
same,peptide microarray binding signal,"[1]; peptide modifications: H3R17cit, binder concentration: 500 nM",0.0192 ± 0.00046
same,peptide microarray binding signal,"[2]; peptide modifications: H3R17cit, binder concentration: 10 nM",0.00794 ± 0.00039
same,peptide microarray binding signal,"[2]; peptide modifications: H3R17cit, binder concentration: 100 nM",0.0168 ± 0.0043
same,peptide microarray binding signal,[3]; [13],0.000302 ± 4.1e-05
same,peptide microarray binding signal,[3]; [14],0.00148 ± 0.00015
same,peptide microarray binding signal,[4]; [13],0.00122 ± 4.2e-05
same,peptide microarray binding signal,[4]; [14],0.0015 ± 6.7e-05
TGGKAPRKQLATK [H3 11-23 T G G K A P Rme2s Kme3 Q L A T K],peptide microarray binding signal,"[1]; peptide modifications: H3R17me2s H3K18me3, binder concentration: 50 nM",0.00476 ± 0.00011
same,peptide microarray binding signal,"[1]; peptide modifications: H3R17me2s H3K18me3, binder concentration: 500 nM",0.00814 ± 0.00026
same,peptide microarray binding signal,"[2]; peptide modifications: H3R17me2s H3K18me3, binder concentration: 10 nM",0.0107 ± 0.0017
same,peptide microarray binding signal,"[2]; peptide modifications: H3R17me2s H3K18me3, binder concentration: 100 nM",0.0204 ± 0.0049
same,peptide microarray binding signal,[3]; [15],0.0681 ± 0.028
same,peptide microarray binding signal,[3]; [16],0.0469 ± 0.0085
same,peptide microarray binding signal,[4]; [15],0.0662 ± 0.01
same,peptide microarray binding signal,[4]; [16],0.0267 ± 0.0059
TGGKAPRKQLATK [H3 11-23 T G G K A P Rme2s Kme2 Q L A T K],peptide microarray binding signal,"[1]; peptide modifications: H3R17me2s H3K18me2, binder concentration: 50 nM",0.00549 ± 0.0002
same,peptide microarray binding signal,"[1]; peptide modifications: H3R17me2s H3K18me2, binder concentration: 500 nM",0.0107 ± 0.00094
same,peptide microarray binding signal,"[2]; peptide modifications: H3R17me2s H3K18me2, binder concentration: 10 nM",0.0163 ± 0.0016
same,peptide microarray binding signal,"[2]; peptide modifications: H3R17me2s H3K18me2, binder concentration: 100 nM",0.0188 ± 0.0013
same,peptide microarray binding signal,[3]; [17],0.02 ± 0.0013
same,peptide microarray binding signal,[3]; [18],0.0106 ± 0.0017
same,peptide microarray binding signal,[4]; [17],0.00296 ± 0.00028
same,peptide microarray binding signal,[4]; [18],0.00259 ± 6.1e-05
TGGKAPRKQLATK [H3 11-23 T G G K A P Rme K Q L A T K],peptide microarray binding signal,"[1]; peptide modifications: H3R17me1, binder concentration: 50 nM",0.0101 ± 0.00079
same,peptide microarray binding signal,"[1]; peptide modifications: H3R17me1, binder concentration: 500 nM",0.0274 ± 0.0035
same,peptide microarray binding signal,"[2]; peptide modifications: H3R17me1, binder concentration: 10 nM",0.00877 ± 0.0015
same,peptide microarray binding signal,"[2]; peptide modifications: H3R17me1, binder concentration: 100 nM",0.0348 ± 0.0049
same,peptide microarray binding signal,[3]; [19],0.00176 ± 7.5e-05
same,peptide microarray binding signal,[3]; [20],0.00103 ± 2.1e-05
same,peptide microarray binding signal,[4]; [19],0.00326 ± 7.1e-05
same,peptide microarray binding signal,[4]; [20],0.00265 ± 0.00014
TGGKAPRKQLATK [H3 11-23 T G G K A P Rme Kme Q L A T K],peptide microarray binding signal,"[1]; peptide modifications: H3R17me1 H3K18me1, binder concentration: 50 nM",0.009 ± 0.00036
same,peptide microarray binding signal,"[1]; peptide modifications: H3R17me1 H3K18me1, binder concentration: 500 nM",0.018 ± 0.0028
same,peptide microarray binding signal,"[2]; peptide modifications: H3R17me1 H3K18me1, binder concentration: 10 nM",0.0114 ± 0.001
same,peptide microarray binding signal,"[2]; peptide modifications: H3R17me1 H3K18me1, binder concentration: 100 nM",0.0208 ± 0.0062
same,peptide microarray binding signal,[3]; [21],0.00808 ± 0.0017
same,peptide microarray binding signal,[3]; [22],0.00622 ± 0.0014
same,peptide microarray binding signal,[4]; [21],0.0021 ± 0.00037
same,peptide microarray binding signal,[4]; [22],0.00161 ± 4.1e-05
TGGKAPRKQLATK [H3 11-23 T G G K A P Rme Kac Q L A T K],peptide microarray binding signal,"[1]; peptide modifications: H3R17me1 H3K18ac, binder concentration: 50 nM",0.00715 ± 0.00026
same,peptide microarray binding signal,"[1]; peptide modifications: H3R17me1 H3K18ac, binder concentration: 500 nM",0.0141 ± 0.00063
same,peptide microarray binding signal,"[2]; peptide modifications: H3R17me1 H3K18ac, binder concentration: 10 nM",0.00931 ± 0.0014
same,peptide microarray binding signal,"[2]; peptide modifications: H3R17me1 H3K18ac, binder concentration: 100 nM",0.0197 ± 0.0049
same,peptide microarray binding signal,[3]; [23],0.00513 ± 0.00068
same,peptide microarray binding signal,[3]; [24],0.0149 ± 0.004
same,peptide microarray binding signal,[4]; [23],0.001208 ± 9.1e-06
same,peptide microarray binding signal,[4]; [24],0.00121 ± 3.2e-05
